Data from ChEMBL document CHEMBL3988442, “University of Dundee, Small-Polar-MMV Screening Library” (2021).
In all, about 48,000 compounds went through this assay and about 13,000 (27%) showed an effect of 50% or more. The list shows a part of the results.

Test system: Wolbachia pipientis
Assay: Anti-Wolbachia Cell-Based Screen
Format: functional
Design: scale not given: in the data most compounds retested in dose-response had high values
Settings: 5 µM

SMILES | Percent Effect
Cc1ccc2nc(C(=O)N3CC(c4cccnc4)C3)cn2c1 | 95.05%
CC(C)Oc1ccc(C(=O)Cn2cnnc2[S+](C)[O-])cc1 (stereo not drawn) | 6.636%
CC(C)n1nc(Cn2cccc2)c2c1CN(C1CCOCC1)C2.O=C(O)C(F)(F)F | -6.023%
COCCN1CCN(CCS(=O)(=O)C(F)(F)F)CC1C (stereo not drawn) | 6.413%
O=C(c1cscn1)N1CC[C@H]2[C@@H]1CCC(=O)N2c1ccccc1 | 5.214%
Cn1ccc(CNC(=O)N2CCC(C3(C)OCCO3)CC2)c1 | 7.37%
Cc1cc(C)cc(C(=O)NCCCC2(C3OCCO3)CCOCC2)c1 | 11.75%
COCCNC(=O)c1cccnc1Sc1cc(OC)ccc1OC | 161.9%
O=c1[nH]c(C2CCOC2)nc2cc(F)c(F)cc12 (stereo not drawn) | -25.67%
O=C(NCCc1cccs1)[C@H]1CO[C@H]2CCN(CC3CC3)C[C@H]2C1.O=C(O)C(F)(F)F | 100.3%
O=C(Cc1ccccn1)N1CCN(C(=O)CC2CCCCC2)CC1 | 116.9%
O=C(O)C(F)(F)F.O=C(O)C(F)(F)F.c1ccc(CN2CCCn3nnc(COc4ccccn4)c3C2)nc1 | -12.56%
Cc1nc(C)c(CN2CCOC(CNc3cccnn3)C2)s1 (stereo not drawn) | 87.52%
CN(C)S(=O)(=O)N1C[C@@H]2CN(Cc3ccoc3)CCO[C@@H]2C1.O=C(O)C(F)(F)F | -19.85%
CCn1nc(CC(C)C)cc1C(=O)N1CCCOC(CN2CCCC2)C1 (stereo not drawn) | 12.35%
C1CN(CC2CCOCC2)Cc2c(CN3CCOCC3)nnn2C1 | 2.088%
CCC(CC)NC(=O)NCc1ccnc(-n2ccnc2C)c1 | -7.702%
O=C(O)C(F)(F)F.O=C(c1cnccn1)N1CCN2C[C@H](Oc3cccc(F)c3)C[C@H]2C1 | 8.036%
Cn1ncc(C(=O)N2CCCC(n3cccn3)C2)c1C1CC1 (stereo not drawn) | 3.227%
CCC(CO)NC(=O)c1cc(COc2ccc(OC)cc2Cl)[nH]n1 (stereo not drawn) | -12.2%
CC(C)c1nnc(NC(=O)N(C)Cc2ccc(C(N)=O)cc2)s1 | 102.8%
CCCS(=O)(=O)CC(=O)N1CCCC1c1noc(C2CC2)n1 (stereo not drawn) | -6.337%
O=C1OCCN1CC(=O)N1C[C@H]2CC[C@@H]1CN(C(=O)c1ccccn1)C2 | -8.504%

SMILES | Percent Effect
Cc1ccsc1CN(C)CCc1scnc1C | 3.291%
Cc1cccc(Cc2nc3c([nH]2)CCCNC3=O)c1 | -1.705%
CCCSCC(=O)N1CCCC(c2nccn2Cc2ccncc2)C1 (stereo not drawn) | 15.91%
CC(O)CN1CCN(C(=O)c2ccnc(N(C)C)c2)CC1 (stereo not drawn) | -11.32%
CC(C)c1nnc(CNCC2CCCN2c2cccnn2)o1 (stereo not drawn) | -19.57%
Cn1nc2c(cc1=O)CN(CCc1nc3ccccc3c(=O)[nH]1)CC2 | 5.907%
CCc1nnc2n1CCN(Cc1csc(-c3cnn(C)c3)n1)C2 | -17.9%
CN1CCC2(COCCN(Cc3cccc(C#N)c3)C2)C1.O=C(O)C(F)(F)F.O=C(O)C(F)(F)F (stereo not drawn) | -6.492%
COCCn1cc(CC(=O)Nc2nc3c(s2)CCC3)c2ccccc21 | 108.7%
Cc1nc(N2CCCC2)nc2c1CN(C(=O)N(C)C)CC2 | 100.4%
CCN(CC)CCNC(=O)c1ccc(-n2ccc3ccccc32)s1 | 94.19%
Nc1c(N2CCCCC2)ncnc1N1CCOCC1 | 114.1%
Cc1noc(C)c1CN1CC2(CCN(C(=O)c3cscn3)CC2)CC1=O | 4.447%
Cc1ccc(O[C@@H]2C[C@H]3CN(C(=O)c4cnccn4)CCN3C2)cc1.O=C(O)C(F)(F)F | -2.389%
Cc1nccn1C1CCCN(C(=O)c2cc3ccccc3[nH]2)C1 (stereo not drawn) | -11.12%
Cc1nc(N2CCN(C)CC2)ncc1C(=O)N1CCN(C)CC1 | 120.1%
c1cnn(C2CN(Cc3nc(-c4ccsc4)no3)C2)c1 | -8.892%
CCN1CC2(CC1=O)CN(Cc1cccs1)CCN(C(=O)C(C)C)C2 (stereo not drawn) | 9.795%
CN(C)c1ccc(C(=O)N2CCCC2c2cnn(C)c2)nn1 (stereo not drawn) | 5.055%
O=C(OCc1cccs1)c1cccc(C(=O)N2CCCC2)n1 | -3.794%
CCCc1cc(NC2CCN(Cc3ccccn3)CC2)n2nccc2n1 | 4.154%
CCc1ccc(CN2CCN(c3cccc(OC)c3)C(=O)C2)nc1 | 111.5%
CCc1nccn1CCC(=O)N1CC(=O)N(c2ccccc2C)CC1C (stereo not drawn) | -5.04%

SMILES | Percent Effect
O=C(c1cccnc1SCc1ccccc1)N1CCOCC1 | 174.3%
Fc1cc(CNCc2ccc3c(c2)CCO3)ccc1N1CCOCC1 | 14.1%
CN(Cc1n[nH]c(=O)n1Cc1ccccc1F)S(C)(=O)=O | -17.4%
O=C(O)C(F)(F)F.O=C1CC[C@]2(CC[C@@H](NCc3ccoc3)CC2)N1 | -19.54%
Cc1cccc(CN2Cc3[nH]nc(COCc4nccs4)c3C2)n1.O=C(O)C(F)(F)F | -5.307%
CC1CCCN(C(=O)c2cn(-c3ccc(C(F)(F)F)cn3)nn2)C1 (stereo not drawn) | -4.176%
CCn1nc(C)cc1C(=O)N1C[C@@H]2C[C@@H](C)O[C@@H]2C1.O=C(O)C(F)(F)F | 99.49%
O=C(NC1CCC(C(=O)N2CCSCC2)CC1)N1CCC1 (stereo not drawn) | 3.195%
CC(NC(=O)NCc1cccc(N2CCCC2=O)c1)c1ccccc1 (stereo not drawn) | 10.19%
CC(O)CN1CCN(C(=O)c2cnc(OC(C)C)c(Cl)c2)CC1 (stereo not drawn) | -53.57%
COc1ncccc1CNCc1c(C(C)C)nn(C)c1OC | 1.463%
CC(C)c1nccn1C1CCCN(C(=O)c2ccc(=O)n(C)n2)C1 (stereo not drawn) | 4.106%
Cc1ccc(CNCc2cccc3cccnc23)c(OC2CCOC2)c1 (stereo not drawn) | -38.45%
CCC(=O)N1CCN(c2cc(-n3cnc(C)c3C)nc(C)n2)CC1 | -0.8212%
CC(NC(=O)NCC(C)(C)O)c1ccc(-c2ccncc2)cc1 (stereo not drawn) | -1.867%
CCNc1nc(C)c(C(=O)N2CCN(c3ncccc3C)CC2)s1 | -16.27%
CC(=O)c1cccc(NC(=O)C2CN(S(=O)(=O)C3CC3)C2)c1 | 8.617%
CCN1C(=O)CC[C@@H]2[C@H]1CCN2C(=O)Cc1cccc(OC)c1 | -2.508%
Cc1cnn(CC(C)NCc2csc(-c3ccco3)n2)c1 (stereo not drawn) | 6.093%
O=C(NCCCn1cccn1)c1csc2c1CCCC2 | -1.067%
CN(C)CC(=O)N1CCC2(CC1)COc1ccccc1S(=O)(=O)N(C)C2 | 75.94%
N#CCCN(Cc1ccco1)C(=O)CCCc1ccccc1 | 9.287%
